PubChem BioAssay (EPA / NIEHS)
Values joined by “and” are separate entries in the source; they are usually repeats but may differ in a detail not shown here. Equal values may be shown once. Records with an inconclusive call do not appear. A structure can be active in one record and inactive in another. Active and inactive are the calls of the source. Rule for the calls: active = hit-call score of the fitted dose curve at least 0.9, where 1 is the maximum; inconclusive = response in the unintended direction; inactive = score below 0.9.

molecular target: Bile acid receptor (Homo sapiens) (UniProt Q96RI1); assay: ATG_FXR_TRANS: Attagene TRANS-FACTORIAL HepG2 Assay for Farnesoid X Receptor (FXR) (AID 2282979); conditions: HepG2 Attagene TRANS FXR-GAL4 reporter transcription;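 note: hits raise reporter mRNA above DMSO so AC50 marks FXR activation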
Sequence (Q96RI1 whole entry, looked up, the tested form may be a part): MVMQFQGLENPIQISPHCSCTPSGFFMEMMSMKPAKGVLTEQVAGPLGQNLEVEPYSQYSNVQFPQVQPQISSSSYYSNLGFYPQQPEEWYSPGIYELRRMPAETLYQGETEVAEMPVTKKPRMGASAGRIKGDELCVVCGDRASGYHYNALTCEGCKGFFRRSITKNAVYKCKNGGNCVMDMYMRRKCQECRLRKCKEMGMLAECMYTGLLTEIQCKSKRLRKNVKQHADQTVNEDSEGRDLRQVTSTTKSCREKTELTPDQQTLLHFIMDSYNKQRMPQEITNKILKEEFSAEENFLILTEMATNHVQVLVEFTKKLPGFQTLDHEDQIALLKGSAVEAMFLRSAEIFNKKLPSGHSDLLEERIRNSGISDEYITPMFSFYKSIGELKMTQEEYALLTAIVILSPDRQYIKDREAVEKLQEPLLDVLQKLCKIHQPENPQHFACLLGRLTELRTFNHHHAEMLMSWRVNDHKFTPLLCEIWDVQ
Experimental: ATG_TRANS is a cell-based, multiplexed-readout assay that uses HepG2, a human liver cell line, with measurements taken at 24 hours after chemical dosing in a 24-well plate.ATG_FXR_TRANS is one of 30 assay component(s) measured or calculated from the ATG_TRANS assay. It is designed to make measurements of mRNA induction, a form of inducible reporter, as detected with fluorescence intensity signals by Reverse transcription polymerase chain reaction (RT-PCR) and Capillary electrophoresis technology.Data from the assay component ATG_FXR_TRANS was analyzed into 1 assay endpoint. This assay endpoint, ATG_FXR_TRANS, was analyzed in the positive analysis fitting direction relative to DMSO as the negative control and baseline of activity. Using a type of inducible reporter, measures of mRNA for gain-of-signal activity can be used to understand the reporter gene at the transcription factor-level as they relate to the gene NR1H4. Furthermore, this assay endpoint can be referred to as a primary readout, because this assay has produced multiple assay endpoints where this one serves a reporter gene function. To generalize the intended target to other relatable targets, this assay endpoint is annotated to the nuclear receptor intended target family, where the subfamily is non-steroidal.
Human liver HepG2 cells are transiently transfected with multiple reporter transcription units (MRTUs) in 6-well plates using FuGene 6 reagent (Roche; 3 ml FuGene/1 mg DNA). The MRTU constructs are regulated by a cis-regulating element (promoter). […] A major difference between the CIS and TRANS system is that in CIS activities of endogenous TFs are measured, whereas the TRANS assay evaluates changes in activities of exogenous, chimeric NR-Gal4 proteins. […] At the end of 24 hour incubation, total RNA was isolated using TriZol reagent (Invitrogen). The isolated RNA is then reverse-transcribed using oligo(dT) primer and Mo-MLV reverse transcriptase (Invitrogen) with DNAse I (Ambion) treatment for 30 min. The one-tenth of the produced cDNA was amplified by PCR using Taq DNA polymerase (Invitrogen) and two reporter sequence-specific primers. The PCR products were fluorescently labeled by primer extension with 6-arboxyfluorescein (6-FAM) 5'-labeled reporter sequence-specific primer (2 min at 95 C, 20 s at 68 C and 10 min at 72 C) and these products were digested with 5U of HpaI (New England Biolabs) for 2h at 37 C. The fragments were purified using Qiaquick PCR columns (Qiagen), analyzed on an ABI 3130xL genetic analyzer (Applied Biosystems) with peak positions identified by using a set of X-rhodamine (ROX)-labeled MapMarker1000 molecular weight standards (BioVentures). The raw capillary electrophoresis data was processed using Attagraph software (Attagene).

Structure (SMILES)	outcome	AC50
Nc1ccc(Cl)cc1C(=O)c1ccccc1	inactive	
C=CC(=O)OCCCCCC(C)C	inactive	
CCOP(=S)(OCC)SCCS(=O)(=O)CC	inactive	
CCC(=O)c1ccccc1	inactive	
Cl/C=C\C[N+]12CN3CN(CN(C3)C1)C2	inactive	
CC(=[OH+])/C=C(/C)[O-].CC(=[OH+])/C=C(/C)[O-].CC(=[OH+])/C=C(/C)[O-].[Fe]	inactive	
COC[C@H](C)N(C(=O)CCl)c1c(C)csc1C	inactive	
Oc1cccc2cccnc12	inactive	
O=C(Nc1ccc2[nH]ccc2c1)c1cc2cc(F)ccc2n1Cc1cccc(F)c1	inactive	
CCC(C)(C)c1ccc(O)c(C(C)(C)CC)c1		49.5 µM (active)
O=C(O)C(F)(F)C(F)(F)C(F)(F)C(F)(F)C(F)(F)C(F)(F)F	inactive	
CCC(=O)C(CC(C)N(C)C)(c1ccccc1)c1ccccc1 (stereo not given)	inactive	
C=C(C)C#N	inactive	
Oc1ccc(-c2ccccc2)cc1	inactive	
CCN(CC)C(=O)Cl	inactive	
CC(C)(OO)c1ccccc1	inactive	
COP(=O)(OC)O/C(=C\Cl)c1cc(Cl)c(Cl)cc1Cl	inactive	
CCOP(OCC)OCC	inactive	
CC1(C)CCC(Cc2ccc(Cl)cc2)C1(O)Cn1cncn1 (stereo not given)	inactive	
C[C@@H]1C[C@@H]([C@H](O)CC2CC(=O)NC(=O)C2)C(=O)[C@@H](C)C1	inactive	

Structure (SMILES)	outcome	AC50
CCC(C)c1cccc(C(C)CC)c1O (stereo not given)	inactive	
O=C(Cc1ccccc1)c1ccccc1	inactive	
O=C1C2(Cl)C3(Cl)C4(Cl)C(Cl)(Cl)C5(Cl)C3(Cl)C1(Cl)C5(Cl)C24Cl (stereo not given)	inactive	4.29 µM (active) and 8.79 µM (active) and 10.4 µM (active)
CN(C)P(=O)(N(C)C)N(C)C	inactive	
O=[N+]([O-])c1ccc2c3c(cccc13)CC2	inactive	
COS(=O)(=O)c1ccc(C)cc1	inactive	
Clc1ccc(C2(Cn3cncn3)CC(Br)CO2)c(Cl)c1 (stereo not given)	inactive	
Clc1ccc(COC(Cn2ccnc2)c2ccc(Cl)cc2Cl)cc1 (stereo not given)	inactive	
Oc1c(I)cc(I)cc1I		100 µM (active)
CC(C)c1ccc(CO)cc1	inactive	
CN(C)N=O	inactive	
ClC1(Cl)C2(Cl)C3(Cl)C4(Cl)C(Cl)(Cl)C5(Cl)C3(Cl)C1(Cl)C5(Cl)C24Cl (stereo not given)	inactive	
O=C(O)Cc1ccccc1	inactive	
CC(=O)OC(c1ccccc1)C(Cl)(Cl)Cl (stereo not given)	inactive	
CC(=O)[O][Hg][c]1ccccc1	inactive	
CCc1ccccc1C	inactive	
O=C1CCCN1	inactive	
CCCCP(CCCC)CCCC	inactive	
ClC1=C(Cl)[C@]2(Cl)[C@@H]3[C@@H](Cl)[C@@H](Cl)C[C@@H]3[C@@]1(Cl)C2(Cl)Cl	inactive	
